According to PubChem BioAssay (NCI):
About 79,000 compounds went through this panel and 15% of them were active in at least one assay; those are over-represented in the sample as a whole. A number with no mark means an inactive call. Activity calls are given as the source filed them. Cut-off read from the data, not from the text of the source: active = growth inhibition above about 70%; inactive = the rest.

Assay: NCI Yeast Anticancer Drug Screen. Data for the mec2-1 strain (AID 157)
Settings: S. cerevisiae mec2-1 strain, stronger effect = higher value
Experimental: Growth inhibition of yeast strains with defined genetic alterations is measured as a screen for potential anti-cancer activity. Selected strains with alterations in DNA damage repair or cell cycle control were exposed to compounds and growth inhibition was measured relative to vehicle treated controls. The strain used in this assay is mec2-1

[1] = at 5.0 µM (retest, dose inferred, filed as 0.5)
[2] = at 50.0 µM (retest, dose inferred, filed as 5.0)

Row | SMILES | growth inhibition [1] | growth inhibition [2] | growth inhibition (at 50.0 µM)
1 | N#Cc1c(Cl)nc2ccccc2c1N=[N+]=[N-] | -19% | -9% | 63.3%
2 | Cc1nc2c(=O)[nH]c3ccc(Cl)cc3c2o1 | 3% | 59% | 38.1%
3 | Nc1ccc(S(=O)(=O)O)c2cccc(S(=O)(=O)O)c12 | -2% | 0% | 7.4%
4 | O=C1NC(=O)N(c2ccc(Cl)c(Cl)c2)C1=O | 1% | 8% | 36.5%
5 | CN(Cc1ccccc1)c1nc(=[N+](C)C)ss1 | -5% | -1% | 8.8%
6 | CCOC(=O)c1[nH]n(-c2ccccc2)c(=O)c1/C=N/C(=S)Nc1ccccc1OC | -14% | -11% | -31.6%
7 | CCCc1cc(=O)oc2c3c(c4c(c12)OC(C)(C)C=C4)O[C@@H](C)[C@H](C)[C@H]3O | 0% | 94% (active) | 94.8% (active)
8 | CCOC(C)c1ccccc1 (configuration not stated) | 42% | 99% (active) | -5.85%
9 | COc1ccc(C(=O)Oc2c(Br)cc(Br)cc2Br)cc1 | 3% | -3% | 12.7%
10 | O=C1CCCC/C1=C(\Br)I | 31% | 100% (active) | 92.3% (active)
11 | CC(=O)c1csc2c1C(=O)c1scc(C(C)=O)c1C2=O | 27% | 49% | 30.9%
12 | CC(C)CNc1cc(Cl)nc(N)n1 | 4% | 1% | 92.3% (active)
13 | O=C1OC(=O)C2C3CCC(C3=C3CCCCC3)C12 (configuration not stated) | 7% | 95% (active) | 28.2%
14 | N[C@H](C(=O)O)[C@@H]1CC(Cl)=NO1 | 98% (active) | 96% (active) | 89.8% (active)
